From the supplement of paper PMC11732987, “Enantioselective OTUD7B fragment discovery through chemoproteomics screening and high-throughput optimisation” (Communications Chemistry, 2025)

Key:
Assay in all cases: log2 ratio of Biotin-Ahx-Ub-VS probe labelling (compound/DMSO); higher = less target engagement, active = hit call of the paper (q ≤ 0.05, log2 ratio ≤ -1)
Conditions in all cases: treatment time: 3 h
[1] = compound: CCC1N(CCc2sccc12)C(=O)CCl
Method in brief: (§1)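 HEK293T lysate (495 µg per sample, in Tris/CHAPS/IGEPAL buffer with protease inhibitors) was exposed in triplicate to compound at 50 or 200 µM, or to DMSO, for 3 h, then to Biotin-Ahx-Ub-VS (0.5 µM final) for 1 h. The labelled DUBs were enriched on NeutrAvidin, digested with LysC and trypsin, and analysed by diaPASEF LC-MS/MS. Average base-two log ratios of compound over DMSO came from median-normalised label-free quantities by unpaired t-test. Only proteins with at least 2 unique peptides were used.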

[2] = compound: CN1c2ccccc2C(CS1(=O)=O)NC(=O)CCl
Method in brief: as §1

[3] = compound: Cl.ClCC(=O)N1CCc2ncncc2C1
Method in brief: as §1

[4] = compound: Cl.Cn1ncc2C(CCCc12)NC(=O)CCl
Method in brief: as §1

[5] = compound: ClCC(=O)NC1CCOc2ccccc12
Method in brief: as §1

[6] = compound: ClCC(=O)NC1CCCc2ccccc12
Method in brief: (§2)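 Spectronaut label-free, global-median-normalised protein quantities underlie these values, which are average ratios of compound to vehicle from an unpaired t-test. They are reported as log2 and include only proteins identified by two or more unique peptides. Samples of HEK293T lysate (495 µg) were treated in triplicate with a compound concentration series or vehicle for 3 h, then labelled with Biotin-Ahx-Ub-VS at 0.5 µM final for 1 h before NeutrAvidin enrichment, LysC and trypsin digestion, and diaPASEF LC-MS/MS.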

[7] = compound: ClCC(=O)N[C@@H]1CCCc2ccccc12
Method in brief: as §2

[8] = compound: ClCC(=O)N[C@H]1CCCc2ccccc12
Method in brief: as §2

[9] = compound: CCC1N(CCc2cc(OC)c(Cl)cc12)C(=O)CCl
Method in brief: as §1

[10] = compound: CCCC1N(CCc2cc(OC)c(OC)cc12)C(=O)CCl
Method in brief: as §1

Measured: log2 ratio of Biotin-Ahx-Ub-VS probe labelling

USP5 (UniProt P45974)
Chain of UniProt P45974 (P45974 whole entry): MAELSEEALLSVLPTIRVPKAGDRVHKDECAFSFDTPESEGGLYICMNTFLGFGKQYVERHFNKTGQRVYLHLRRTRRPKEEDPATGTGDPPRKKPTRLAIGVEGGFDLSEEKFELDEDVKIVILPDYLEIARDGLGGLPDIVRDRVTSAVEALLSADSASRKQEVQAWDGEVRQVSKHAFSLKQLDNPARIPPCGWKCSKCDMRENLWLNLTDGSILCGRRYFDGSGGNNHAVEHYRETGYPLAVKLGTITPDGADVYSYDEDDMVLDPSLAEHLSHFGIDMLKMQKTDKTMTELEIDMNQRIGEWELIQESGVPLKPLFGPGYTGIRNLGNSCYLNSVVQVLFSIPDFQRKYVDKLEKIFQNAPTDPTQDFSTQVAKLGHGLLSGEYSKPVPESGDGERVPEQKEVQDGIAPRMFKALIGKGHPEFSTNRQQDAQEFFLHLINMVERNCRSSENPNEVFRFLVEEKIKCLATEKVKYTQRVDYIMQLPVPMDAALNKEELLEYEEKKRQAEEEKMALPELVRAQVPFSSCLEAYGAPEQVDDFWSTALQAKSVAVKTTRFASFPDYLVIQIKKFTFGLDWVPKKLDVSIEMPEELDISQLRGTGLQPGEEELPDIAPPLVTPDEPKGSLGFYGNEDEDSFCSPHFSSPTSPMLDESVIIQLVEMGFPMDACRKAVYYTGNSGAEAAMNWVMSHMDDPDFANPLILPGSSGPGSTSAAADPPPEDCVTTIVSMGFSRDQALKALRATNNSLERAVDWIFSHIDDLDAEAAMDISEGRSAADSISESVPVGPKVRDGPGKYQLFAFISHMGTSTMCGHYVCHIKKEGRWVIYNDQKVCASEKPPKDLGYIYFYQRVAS
inactive: [1]; compound concentration: 50uM 0.107 | [1]; compound concentration: 200uM 0.165 | [2]; compound concentration: 50uM -0.0432 | [2]; compound concentration: 200uM -0.0749 | [3]; compound concentration: 50uM 0.179 | [3]; compound concentration: 200uM -0.233 | [4]; compound concentration: 50uM 0.122 | [4]; compound concentration: 200uM -0.00464 | [5]; compound concentration: 50uM 0.209 | [5]; compound concentration: 200uM 0.107 | [6]; compound concentration: 0.78uM -0.0702 | [6]; compound concentration: 1.56uM -0.0265 | [6]; compound concentration: 3.13uM -0.189 | [6]; compound concentration: 6.25uM -0.131 | [6]; compound concentration: 12.5uM -0.157 | [6]; compound concentration: 25uM -0.19 | [6]; compound concentration: 50uM -0.0861 | [6]; compound concentration: 100uM -0.067 | [6]; compound concentration: 200uM -0.0831 | [7]; compound concentration: 0.78uM -0.209 | [7]; compound concentration: 1.56uM -0.162 | [7]; compound concentration: 3.13uM -0.139 | [7]; compound concentration: 6.25uM -0.155 | [7]; compound concentration: 12.5uM -0.0604 | [7]; compound concentration: 25uM -0.131 | [7]; compound concentration: 50uM -0.159 | [7]; compound concentration: 100uM -0.0875 | [7]; compound concentration: 200uM -0.125 | [8]; compound concentration: 0.78uM -0.109 | [8]; compound concentration: 1.56uM -0.17 | [8]; compound concentration: 3.13uM -0.185 | [8]; compound concentration: 6.25uM -0.0549 | [8]; compound concentration: 12.5uM -0.103 | [8]; compound concentration: 25uM -0.119 | [8]; compound concentration: 50uM -0.0192 | [8]; compound concentration: 100uM -0.093 | [8]; compound concentration: 200uM -0.184 | [9]; compound concentration: 50uM 0.0912 | [9]; compound concentration: 200uM -0.014 | [10]; compound concentration: 50uM -0.158 | [10]; compound concentration: 200uM -0.268

USP25 (UniProt Q9UHP3)
Chain of UniProt Q9UHP3 (Q9UHP3 whole entry): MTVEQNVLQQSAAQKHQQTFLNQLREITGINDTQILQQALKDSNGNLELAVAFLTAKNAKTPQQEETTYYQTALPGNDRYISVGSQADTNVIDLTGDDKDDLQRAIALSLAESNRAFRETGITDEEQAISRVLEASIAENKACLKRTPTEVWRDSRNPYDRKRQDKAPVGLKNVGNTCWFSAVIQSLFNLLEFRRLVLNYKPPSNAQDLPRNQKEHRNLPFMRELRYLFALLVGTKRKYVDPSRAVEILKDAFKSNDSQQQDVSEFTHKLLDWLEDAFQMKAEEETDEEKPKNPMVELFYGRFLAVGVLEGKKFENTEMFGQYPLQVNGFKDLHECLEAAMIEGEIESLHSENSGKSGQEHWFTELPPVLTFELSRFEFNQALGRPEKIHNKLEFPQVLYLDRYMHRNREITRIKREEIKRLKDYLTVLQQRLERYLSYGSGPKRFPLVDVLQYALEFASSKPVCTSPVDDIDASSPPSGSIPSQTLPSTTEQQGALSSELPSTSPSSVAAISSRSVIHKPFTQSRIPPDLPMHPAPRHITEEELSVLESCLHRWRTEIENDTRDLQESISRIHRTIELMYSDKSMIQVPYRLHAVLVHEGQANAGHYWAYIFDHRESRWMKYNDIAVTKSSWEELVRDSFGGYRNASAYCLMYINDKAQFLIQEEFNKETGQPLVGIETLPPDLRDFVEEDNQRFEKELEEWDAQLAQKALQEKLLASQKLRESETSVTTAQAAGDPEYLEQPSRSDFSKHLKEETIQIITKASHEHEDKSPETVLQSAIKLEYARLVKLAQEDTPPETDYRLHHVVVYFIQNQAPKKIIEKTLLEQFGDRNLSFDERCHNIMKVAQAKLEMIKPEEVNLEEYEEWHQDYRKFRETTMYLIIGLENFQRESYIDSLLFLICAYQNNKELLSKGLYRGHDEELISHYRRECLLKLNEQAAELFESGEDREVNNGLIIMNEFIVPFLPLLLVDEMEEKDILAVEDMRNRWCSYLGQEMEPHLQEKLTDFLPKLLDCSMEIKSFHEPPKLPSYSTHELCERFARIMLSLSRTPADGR
inactive: [1]; compound concentration: 50uM 0.366 | [2]; compound concentration: 50uM -0.365 | [2]; compound concentration: 200uM -0.0888 | [3]; compound concentration: 50uM -0.861 | [4]; compound concentration: 50uM 0.177 | [4]; compound concentration: 200uM -0.552 | [5]; compound concentration: 50uM 0.145 | [5]; compound concentration: 200uM -0.0181 | [6]; compound concentration: 0.78uM -0.139 | [6]; compound concentration: 1.56uM -0.159 | [6]; compound concentration: 3.13uM -0.428 | [6]; compound concentration: 6.25uM -0.379 | [6]; compound concentration: 12.5uM -0.358 | [6]; compound concentration: 25uM -0.339 | [6]; compound concentration: 50uM -0.0397 | [6]; compound concentration: 100uM -0.3 | [6]; compound concentration: 200uM -0.848 | [7]; compound concentration: 0.78uM -0.531 | [7]; compound concentration: 1.56uM -0.227 | [7]; compound concentration: 3.13uM -0.277 | [7]; compound concentration: 6.25uM -0.312 | [7]; compound concentration: 12.5uM -0.223 | [7]; compound concentration: 25uM -0.606 | [7]; compound concentration: 50uM -0.594 | [7]; compound concentration: 100uM -0.346 | [7]; compound concentration: 200uM -0.308 | [8]; compound concentration: 0.78uM -0.226 | [8]; compound concentration: 1.56uM -0.458 | [8]; compound concentration: 3.13uM -0.0391 | [8]; compound concentration: 6.25uM -0.447 | [8]; compound concentration: 12.5uM -0.421 | [8]; compound concentration: 25uM -0.293 | [8]; compound concentration: 50uM -0.255 | [8]; compound concentration: 100uM -0.504 | [8]; compound concentration: 200uM -0.644 | [9]; compound concentration: 50uM -0.56 | [10]; compound concentration: 50uM -0.02 | [10]; compound concentration: 200uM 0.295
active: [1]; compound concentration: 200uM -1.92 | [3]; compound concentration: 200uM -2.93 | [9]; compound concentration: 200uM -1.2
